# ± gives the standard deviation of the averaged measurements.
# Tests used:
# [1] = tested on: Escherichia coli Nissle 1917; experiment: area under OmniLog respiration curve over 48 h (OmniLog units x h); higher = more growth / nutrient utilisation; extreme values may be limits of the assay; conditions: incubation: 48 h, 37 °C
# [2] = tested on: Escherichia coli Nissle 1917; experiment: DuctApe activity index of respiration/growth curve (0 no growth to 9 maximum) (index 0-9); higher = more growth / nutrient utilisation, active = 3 or more; extreme values may be limits of the assay; conditions: incubation: 48 h, 37 °C
# [3] = nutrient role: sole phosphorus source (pyruvate carbon)
# [4] = nutrient role: sole nitrogen source (pyruvate carbon)
# [5] = nutrient role: C-Source, carboxylic acid
# [6] = nutrient role: sole sulfur source (pyruvate carbon)
# [7] = nutrient role: C-Source, carbohydrate
# 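Throughout, for DuctApe activity index of respiration/growth curve (0 no growth to 9 maximum): biolog PM4 phosphorus and sulfur plates, tetrazolium violet dye reduction read in the OmniLog every 15 min, kinetic curves scored by DuctApe, each plate run in triplicate.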
structure (smiles),measurement,setting,value
"Nc1ncnc2c1ncn2[C@@H]1O[C@@H]2COP(=O)(O)O[C@H]2[C@H]1O [Adenosine 3`,5`-Cyclic Monophosphate]",area under OmniLog respiration curve,[1]; [3],5670 ± 1300
same,DuctApe activity index,[2]; [3],6.67 (active)
Nc1nc2c(ncn2[C@@H]2O[C@H](CO)[C@@H](O)[C@H]2OP(=O)(O)O)c(=O)[nH]1 [Guanosine 2`-Monophosphate],area under OmniLog respiration curve,[1]; [3],9820 ± 820
same,DuctApe activity index,[2]; [3],9 (active)
C[C@H](N)C(=O)N[C@@H](CCC(N)=O)C(=O)O,area under OmniLog respiration curve,[1]; [4],8550 ± 1600
same,DuctApe activity index,[2]; [4],8 (active)
O=C(O)[C@H]1OC(O)[C@H](O)[C@@H](O)[C@H]1O (stereo partly drawn) [D-Galacturonic acid],area under OmniLog respiration curve,[1]; [5],10200 ± 880
same,DuctApe activity index,[2]; [5],9 (active)
O=S(=O)(O)CCO [2-Hydroxyethane Sulfonic acid],area under OmniLog respiration curve,[1]; [6],7790 ± 450
same,DuctApe activity index,[2]; [6],8 (active)
O=C(O)c1ccccc1O [2-Hydroxybenzoic acid],area under OmniLog respiration curve,[1]; [5],4.72
same,DuctApe activity index,[2]; [5],0 (inactive)
NC(=O)NC(N)=O [Biuret],area under OmniLog respiration curve,[1]; [4],3650 ± 1400
same,DuctApe activity index,[2]; [4],5 (active)
OCC(O)CO [Glycerol],area under OmniLog respiration curve,[1]; [7],7310 ± 730
same,DuctApe activity index,[2]; [7],7.67 (active)
OC1OC[C@@H](O)[C@H](O)[C@H]1O (stereo partly drawn) [D-Xylose],area under OmniLog respiration curve,[1]; [7],9160 ± 580
same,DuctApe activity index,[2]; [7],8.67 (active)
CCC(N)C(=O)O (racemic) [DL-a-Amino-N-Butyric acid],area under OmniLog respiration curve,[1]; [4],6040 ± 1200
same,DuctApe activity index,[2]; [4],7 (active)
OC[C@@H](O)[C@H](O)[C@@H](O)CO [Xylitol],area under OmniLog respiration curve,[1]; [7],4.72
same,DuctApe activity index,[2]; [7],0 (inactive)
CCC(=O)C(=O)O [a-Ketobutyric acid],area under OmniLog respiration curve,[1]; [5],800 ± 760
same,DuctApe activity index,[2]; [5],1.67 (inactive)
C=C(CC(=O)O)C(=O)O [Itaconic acid],area under OmniLog respiration curve,[1]; [5],4.72
same,DuctApe activity index,[2]; [5],0 (inactive)
Cc1cn([C@H]2C[C@H](O)[C@@H](COP(=O)(O)O)O2)c(=O)[nH]c1=O [Thymidine 5`-Monophosphate],area under OmniLog respiration curve,[1]; [3],8850 ± 380
same,DuctApe activity index,[2]; [3],8.67 (active)
O=c1[nH]c(=O)c2nc[nH]c2[nH]1 [Xanthine],area under OmniLog respiration curve,[1]; [4],2650 ± 1100
same,DuctApe activity index,[2]; [4],4 (active)
O=C(O)C(O)COP(=O)(O)O [D-3-Phospho-Glyceric acid],area under OmniLog respiration curve,[1]; [3],9300 ± 690
same,DuctApe activity index,[2]; [3],8.67 (active)
O=P(O)(O)O[C@H]1O[C@H](CO)[C@@H](O)[C@H](O)[C@@H]1O [D-Mannose-1-Phosphate],area under OmniLog respiration curve,[1]; [3],9100 ± 340
same,DuctApe activity index,[2]; [3],9 (active)
OC[C@@H](O)C(O)[C@H](O)CO [D-Arabitol],area under OmniLog respiration curve,[1]; [7],4.72
same,DuctApe activity index,[2]; [7],0 (inactive)
O=P(O)(O)OC[C@H]1OC(O)[C@@H](O)[C@@H](O)[C@@H]1O (stereo partly drawn) [D-Mannose-6-Phosphate],area under OmniLog respiration curve,[1]; [3],8540 ± 570
same,DuctApe activity index,[2]; [3],8.33 (active)
CCCCCN [N-Amylamine],area under OmniLog respiration curve,[1]; [4],12.9 ± 14
same,DuctApe activity index,[2]; [4],0 (inactive)
O=C(O)[C@@H](O)[C@@H](O)[C@H](O)[C@@H](O)C(=O)O [D-Saccharic acid],area under OmniLog respiration curve,[1]; [5],9150 ± 780
same,DuctApe activity index,[2]; [5],8.67 (active)
O=C(O)[C@]1(O)C[C@@H](O)[C@@H](O)[C@H](O)C1 [Quinic acid],area under OmniLog respiration curve,[1]; [5],4.72
same,DuctApe activity index,[2]; [5],0 (inactive)
O=C[C@H](O)[C@H](O)[C@@H](O)CO [L-Lyxose],area under OmniLog respiration curve,[1]; [7],2670 ± 880
same,DuctApe activity index,[2]; [7],4.33 (active)
O=P(O)(O)OC[C@H]1OC(O)C[C@@H](O)[C@@H]1O (stereo partly drawn) [2-Deoxy-D-Glucose 6-Phosphate],area under OmniLog respiration curve,[1]; [3],4.72
same,DuctApe activity index,[2]; [3],0 (inactive)
O=C(O)[C@H]1OC(O)[C@H](O)[C@@H](O)[C@@H]1O (stereo partly drawn) [D-Glucuronic acid],area under OmniLog respiration curve,[1]; [5],10000 ± 950
same,DuctApe activity index,[2]; [5],9 (active)
NC(=O)CCCCC1CCSS1 (racemic) [DL-Lipoamide],area under OmniLog respiration curve,[1]; [6],561 ± 220
same,DuctApe activity index,[2]; [6],1 (inactive)
CSCC[C@@H](N)C(=O)O [D-Methionine],area under OmniLog respiration curve,[1]; [6],4590 ± 230
same,DuctApe activity index,[2]; [6],6.33 (active)
O=C1NC(=O)C(=O)N1 [Parabanic acid],area under OmniLog respiration curve,[1]; [4],556 ± 610
same,DuctApe activity index,[2]; [4],1.33 (inactive)

# Source: the supplement of paper PMC9801561
